# PubChem BioAssay AID2284062 (EPA ToxCast)
# The source made the active and inactive calls. Rule for the calls: active = hit-call score of the fitted dose curve at least 0.9, where 1 is the maximum; inactive = score below 0.9.
# Target: human CK1delta CK1 Kinase, CSNK1D (gene 1453) (UniProt P48730)
# Test: ERF_TW_ENZ_hCSNK1D: Eurofins (ERF) Enzymatic Radiometric [10 uM ATP] Assay for human CK1delta CK1 Kinase
# Protocol: ERF_TW_ENZ_hCSNK1D is a biochemical, single-readout assay that uses extracted gene-proteins in a cell-free assay. Measurements were taken 0.5 hour after chemical dosing in a 96-well plate. See CK1delta Human CK1 Kinase Enzymatic Radiometric Assay [10 uM ATP], Panlabs.ERF_TW_ENZ_hCSNK1D is an assay component calculated from the ERF_TW_ENZ_hCSNK1D assay. It is designed to measure enzyme activity using a type of enzyme reporter as detected by scintillation counting with radiometry technology.Data from the assay component ERF_TW_ENZ_hCSNK1D was analyzed at the assay endpoint, ERF_TW_ENZ_hCSNK1D, in the positive analysis fitting direction relative to DMSO as the negative control and baseline of activity. Using a type of enzyme reporter, loss-of-signal activity can be used to understand changes in enzymatic activity as they relate to gene CSNK1D. To generalize the intended target to other relatable targets, this assay endpoint is annotated to the kinase intended target family, where the subfamily is serine/threonine kinase.
# CK1d (h) is incubated with 8 mM MOPS pH 7.0, 0.2 mM EDTA, 200 uM KRRRALS(p)VASLPGL, 10 mM MgAcetate and [gamma-33P]-ATP (specific activity and concentration as required). The reaction is initiated by the addition of the Mg/ATP mix. After incubation for 40 minutes at room temperature, the reaction is stopped by the addition of phosphoric acid to a concentration of 0.5%. […]
# human CK1delta CK1 Kinase, CSNK1D (gene 1453), sequence (P48730 whole entry, looked up): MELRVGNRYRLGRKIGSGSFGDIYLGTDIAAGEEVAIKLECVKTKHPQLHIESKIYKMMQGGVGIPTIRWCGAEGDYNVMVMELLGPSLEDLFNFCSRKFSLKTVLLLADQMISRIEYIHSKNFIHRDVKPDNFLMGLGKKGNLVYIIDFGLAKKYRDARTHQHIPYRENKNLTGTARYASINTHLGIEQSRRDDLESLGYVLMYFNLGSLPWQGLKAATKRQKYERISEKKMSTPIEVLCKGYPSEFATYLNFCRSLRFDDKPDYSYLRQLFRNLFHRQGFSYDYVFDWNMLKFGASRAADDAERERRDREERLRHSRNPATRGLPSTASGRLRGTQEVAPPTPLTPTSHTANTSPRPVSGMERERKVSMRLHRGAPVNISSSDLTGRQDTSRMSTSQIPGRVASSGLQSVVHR
row,SMILES,AC50
1,O=C(/C=C/c1ccc(O)cc1)CC(=O)/C=C/c1ccc(O)cc1,1660 nM (active)
